According to PubChem BioAssay AID1159580 (chemical genetic matrix, 2015):
Out of some 5,500 compounds screened, about 2,000 (36%) were called active. Roughly 18% stayed inconclusive and do not appear here. Rule as the data show it: active = normalized growth mostly below about 0.91 (no sharp cut-off); inconclusive = no clear call, values can overlap the other calls; inactive = mostly above about 0.92. Some of the results follow.

Experiment: chemical genetic growth profiling, strain panel (AID 1159580);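 also: tested at 20 µM; growth read once vehicle control cultures reached saturation at 30 °C; 1 = growth at the plate median or of vehicle wells; lower values mean less growth of the strain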
Conditions: S. cerevisiae deletion strains, growth OD

Measured: normalized growth

O=C(O)/C(=C/c1c(C(=O)O)[nH]c2cc(Cl)cc(Cl)c12)c1ccccc1
inactive: locus YAL013W, strain DEP1, active compounds read low 0.99 | locus YAL040C, strain CLN3, active compounds read low 1.07 | locus YCL061C, strain MRC1 (second series), active compounds read low 0.977 | locus YDR150W, strain NUM1, active compounds read low 0.979 | locus YDR363W, strain ESC2, active compounds read low 1.03 | locus YER002W, strain NOP16, active compounds read low 0.993 | locus YGR229C, strain SMI1, active compounds read low 0.999 | locus YJR075W, strain HOC1, active compounds read low 0.988 | locus YMR263W, strain SAP30, active compounds read low 0.979 | locus YMR307W, strain GAS1, active compounds read low 1.01 | locus YNL175C, strain NOP13, active compounds read low 0.996 | locus YNL197C, strain WHI3, active compounds read low 0.98 | locus YNL224C, strain SQS1, active compounds read low 0.977 | locus YNL322C, strain KRE1, active compounds read low 0.975 | locus YOR083W, strain WHI5 (second series), active compounds read low 0.99 | locus YPL055C, strain LGE1, active compounds read low 0.985
